Inconclusive results are not listed. Calls of active or inactive are those of the source. Calls follow the shape of the dose curve; as a rule, active = well fitted curve in the direction sought with a large enough effect; inconclusive = small, poorly fitted or top-dose-only effect, or another doubt; inactive = no such curve, though single readings can be large or run the other way.
Test: qHTS screen for small molecules that inhibit ELG1-dependent DNA repair: SAR in Cell-Based Luciferin Counter Assay
Settings: cell-based luciferase counter-screen, luminescence; series mostly up to 45.7 µM
From the text: Cancer cells divide rapidly compared to normal cells in the body. During cell division, cancer cells need to duplicate their genome by DNA replication. The failure of genome duplication leads to cancer cells' death. Therefore, inhibitors of DNA replication could specifically kill cancer cells. Based on this concept, many chemotherapeutic agents were developed and have been used to treat cancer patients. However, there are a limited number of agents available in the clinical setting, and some of those that do exist have low efficacy and severe side effects. Therefore, if we can find the compounds that effectively block DNA replication either by directly damaging DNA or by inhibiting other cellular mechanisms, the options for cancer treatment will be broadened. With this in mind, we developed a quantitative high-throughput ELG1-luciferase reporter gene assay. Small molecules that specifically block ELG1 function in response to DNA damage can be identified by monitoring the suppression of luciferase activity. Since ELG1 defines a pathway for repairing DNA damage, agents blocking ELG1 function can be used to sensitize cancer cells to chemotherapeutic agents whose mechanism of action involves the induction of DNA damage. This assays is a counterscreen, that is more specifically, a cell-based luciferase assay following treatment with putative ELG1 antagonists to eliminate luciferase enhancers/inhibitors NIH Molecular Libraries Probe Production Network [MLPCN] NIH Chemical Genomics Center [NCGC] MLPCN Grant: R03 MH092164 Assay Provider: Kyungjae Myung, NHGRI, NIH
3 uL of substrate reagent will be pipetted into each well in 1536-well white, solid-bottom plates using a FRD dispenser, followed by addition of 23 nL of DMSO or compounds by pintool. After compound addition, 1 µL of luciferase will be added into the wells. The plates will be read in a ViewLux CCD-based plate reader.

| SMILES | outcome |
| --- | --- |
| O=c1[nH]c(=O)n([C@@H]2C[C@H](O)[C@H](CO)O2)cc1C(F)(F)F | inactive |
| Cc1noc(C)c1-c1ccc2ncnc(NCc3ccc(F)c(F)c3)c2c1 | inactive |
| COc1ccc(-c2nc(-c3cccnc3)no2)cc1 | inactive |
| CN(C)c1ccc(/C=C2\C=Cc3ccccc32)c(F)c1 | inactive |
| O=C(Nc1ccccn1)c1sc2ccccc2c1Cl | inactive |
| Oc1ccc(CCc2ccccc2F)c2cccnc12 | inactive |
| COc1cc(C)c2c(=O)cc(-c3ccccc3)oc2c1 | inactive |
| CC(C)CN(C)c1ccc(/C=C2\C=Cc3ccccc32)cc1 | inactive |
| NC(=O)C1CCN(c2cc(-c3ccc4c(c3)OCCCO4)ncn2)CC1 | inactive |
| CN(C)c1cccc(-c2ccnc(N3CCC(C(N)=O)CC3)n2)c1 | inactive |
| CC(=O)Oc1ccc(-c2nc(-c3ccccc3)no2)cc1 | inactive |
| Cc1ccnc(NC(=S)N2CCN(c3ccc(N)cc3)CC2)c1 | inactive |
| Cc1cc2ncc(-c3ccccc3)nc2cc1C | inactive |
| Cc1nc(Nc2nc3ccccc3o2)nc2c1CCCC2 | inactive |
| O=C(Nc1ccccn1)c1sc2ccc([N+](=O)[O-])cc2c1Cl | inactive |
| N#Cc1ccc(-c2ccc(-c3nc4ccccc4c(=O)[nH]3)o2)cc1 | inactive |
| COc1ccc(C2=Nn3c(nnc3-c3ccccc3OC)SC2)cc1OC | inactive |
| CCCC(=O)Oc1ccc2[nH]c(C(=O)c3cc4ccccc4[nH]3)cc2c1 | inactive |
| COc1cccc([C@@H]2Oc3ccc(OC)cc3C(=O)[C@H]2OC(=O)NS(=O)(=O)c2ccc(C)cc2)c1 | inactive |
| Oc1cc2cc(-c3csc(-c4ccc(F)cc4)n3)cc3c2n1CCC3 | inactive |

| SMILES | outcome |
| --- | --- |
| CC(=O)OCC1=C[C@H]2[C@@H]3C(C)(C)[C@]3(OC(C)=O)C[C@@H](C)[C@]2(O)[C@@H]2C=C(C)C(=O)[C@@]2(O)C1 | inactive |
| COc1ccc(OC)c(-c2nnc3n2N=C(c2ccc(OC)c(OC)c2)CS3)c1 | inactive |
| O=C(/C=C/C#Cc1cccc(NS(=O)(=O)c2ccccc2)c1)NO | inactive |
| Oc1ccc(/C=C/c2c(F)cccc2F)c2cccnc12 | inactive |
| COc1ccc(-c2coc3cc(O)cc(O)c3c2=O)cc1 | inactive |
| Cc1ccc2nc3sc(C(=O)NCc4ccco4)cc3cc2c1 | inactive |
| COc1ccc(C2CC(c3c(O)cc(C)oc3=O)=NCCS2)c(OC)c1 (stereo not given) | inactive |
| O=S(=O)(c1c(F)cccc1F)N1CCN(S(=O)(=O)c2c(F)cccc2F)CC1 | inactive |
| COc1ccccc1/C=C/c1nc2ccccc2o1 | inactive |
| COC(=O)Nc1nc2ccc(C(=O)c3cccs3)cc2[nH]1 | inactive |
| COc1cc2c(cc1OC)C1C(=O)c3c(cc4c(c3O)C=CC(C)(C)O4)OC1CO2 (stereo not given) | inactive |
| O=C(Cc1ccc(OCCCc2ccccc2)cc1)NO | inactive |
| O=C1/C(=C/c2ccc(O)c(O)c2)Oc2ccccc21 | inactive |
| O=c1[nH]c(=O)n([C@@H]2O[C@H](CO)[C@@H](O)[C@H]2O)cc1F | inactive |
| CN(C)c1cccc(-c2nnc(N3CCC(C(N)=O)CC3)s2)c1 | inactive |
| CN(C)N=Nc1ccc(/C=C2\C=Cc3ccccc32)cc1 | inactive |
| c1cncc(CNc2ncnc3ccc(-c4ccoc4)cc23)c1 | inactive |
| CN(C)c1ccc(/C=C2\CCc3ccccc32)cc1 | inactive |
| O=C(NC1CCCC1)c1cc(-c2cccs2)on1 | inactive |
| CNC(=O)c1cc(-c2cccs2)on1 | inactive |

— PubChem BioAssay AID686934 (National Center for Advancing Translational Sciences (NCATS), 2013)
